Assay results taken from the supplement of paper PMC6992640.

Test system: WHIM30 (cells of a triple-negative basal-like breast cancer xenograft)
Assay: cell viability of combination (% of vehicle); higher = less cytotoxic
Conditions: 1 µM; 72 h; partner dose: 10 nM
Experimental: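 PDX cells were treated for 72 h with each drug at 1 µM plus carfilzomib (10 nM; 100 nM for WHIM2). Luciferase viability is expressed as percent of vehicle.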

Question: With `N.N.O=C([O-])C1(C(=O)[O-])CCC1.[Pt+2]` [Carboplatin] + CC(C)C[C@H](NC(=O)[C@H](CCc1ccccc1)NC(=O)CN1CCOCC1)C(=O)N[C@@H](Cc1ccccc1)C(=O)N[C@@H](CC(C)C)C(=O)[C@@]1(C)CO1 [Carfilzomib] as the compound, how does the “cell viability of combination” value read?
Answer: 22.9

Question: Which “cell viability of combination” value does the source give for `CCN1CCN(Cc2ccc(Nc3ncc(F)c(-c4cc(F)c5nc(C)n(C(C)C)c5c4)n3)nc2)CC1.CS(=O)(=O)O` + CC(C)C[C@H](NC(=O)[C@H](CCc1ccccc1)NC(=O)CN1CCOCC1)C(=O)N[C@@H](Cc1ccccc1)C(=O)N[C@@H](CC(C)C)C(=O)[C@@]1(C)CO1 [Carfilzomib] here?
Answer: 23.6

Question: With `CC1CC(=O)NN=C1c1ccc(NN=C(C#N)C#N)cc1` (stereo not given) [Levosimendan] + CC(C)C[C@H](NC(=O)[C@H](CCc1ccccc1)NC(=O)CN1CCOCC1)C(=O)N[C@@H](Cc1ccccc1)C(=O)N[C@@H](CC(C)C)C(=O)[C@@]1(C)CO1 [Carfilzomib] as the compound, how does the “cell viability of combination” value read?
Answer: 21.5

Question: Which “cell viability of combination” value does the source give for `Cl.Clc1ccccc1CN1CCc2sccc2C1` [Ticlopidine HCl] + CC(C)C[C@H](NC(=O)[C@H](CCc1ccccc1)NC(=O)CN1CCOCC1)C(=O)N[C@@H](Cc1ccccc1)C(=O)N[C@@H](CC(C)C)C(=O)[C@@]1(C)CO1 [Carfilzomib] here?
Answer: 16

Question: Which “cell viability of combination” value does the source give for `Cc1ccc(-n2[nH]c(C)c(NN=C3C=CC=C(c4cccc(C(=O)O)c4)C3=O)c2=O)cc1C` [Eltrombopag] + CC(C)C[C@H](NC(=O)[C@H](CCc1ccccc1)NC(=O)CN1CCOCC1)C(=O)N[C@@H](Cc1ccccc1)C(=O)N[C@@H](CC(C)C)C(=O)[C@@]1(C)CO1 [Carfilzomib] here?
Answer: 19.8

Question: How did the “cell viability of combination” value turn out when `Cn1cnc2c(F)c(Nc3ccc(Br)cc3F)c(C(=O)NOCCO)cc21` + CC(C)C[C@H](NC(=O)[C@H](CCc1ccccc1)NC(=O)CN1CCOCC1)C(=O)N[C@@H](Cc1ccccc1)C(=O)N[C@@H](CC(C)C)C(=O)[C@@]1(C)CO1 [Carfilzomib] was run?
Answer: 36.1

Question: For `Cc1c(C(=O)NN2CCCCC2)nn(-c2ccc(Cl)cc2Cl)c1-c1ccc(Cl)cc1` [Rimonabant] + CC(C)C[C@H](NC(=O)[C@H](CCc1ccccc1)NC(=O)CN1CCOCC1)C(=O)N[C@@H](Cc1ccccc1)C(=O)N[C@@H](CC(C)C)C(=O)[C@@]1(C)CO1 [Carfilzomib], which “cell viability of combination” value is on record?
Answer: 16.3

Question: `CC(=O)c1cc2c(o1)C(=O)c1ccccc1C2=O` [Napabucasin] + CC(C)C[C@H](NC(=O)[C@H](CCc1ccccc1)NC(=O)CN1CCOCC1)C(=O)N[C@@H](Cc1ccccc1)C(=O)N[C@@H](CC(C)C)C(=O)[C@@]1(C)CO1 [Carfilzomib] was tested. Which “cell viability of combination” value did it give?
Answer: 5.17

Question: How did the “cell viability of combination” value turn out when `CN(C)CC=CC(=O)Nc1cc2c(Nc3ccc(F)c(Cl)c3)ncnc2cc1OC1CCOC1` (stereo not given) [Afatinib (BIBW2992)] + CC(C)C[C@H](NC(=O)[C@H](CCc1ccccc1)NC(=O)CN1CCOCC1)C(=O)N[C@@H](Cc1ccccc1)C(=O)N[C@@H](CC(C)C)C(=O)[C@@]1(C)CO1 [Carfilzomib] was run?
Answer: 12.3

Question: Which “cell viability of combination” value does the source give for `CCCCc1oc2ccccc2c1C(=O)c1cc(I)c(OCCN(CC)CC)c(I)c1.Cl` [Amiodarone HCl] + CC(C)C[C@H](NC(=O)[C@H](CCc1ccccc1)NC(=O)CN1CCOCC1)C(=O)N[C@@H](Cc1ccccc1)C(=O)N[C@@H](CC(C)C)C(=O)[C@@]1(C)CO1 [Carfilzomib] here?
Answer: 20.3

Question: How did the “cell viability of combination” value turn out when `COc1ccc(C[C@H](N)C(=O)N[C@@H]2[C@H](O)[C@H](n3cnc4c(N(C)C)ncnc43)O[C@@H]2CO)cc1.Cl.Cl` [Puromycin dihydrochloride] + CC(C)C[C@H](NC(=O)[C@H](CCc1ccccc1)NC(=O)CN1CCOCC1)C(=O)N[C@@H](Cc1ccccc1)C(=O)N[C@@H](CC(C)C)C(=O)[C@@]1(C)CO1 [Carfilzomib] was run?
Answer: 5.17

Question: Which “cell viability of combination” value does the source give for `CO[C@H]1/C=C/O[C@@]2(C)Oc3c(C)c(O)c4c(O)c(c(/C=N/N5CCN(C6CCCC6)CC5)c(O)c4c3C2=O)NC(=O)/C(C)=C\C=C\[C@H](C)[C@H](O)[C@@H](C)[C@@H](O)[C@@H](C)[C@H](OC(C)=O)[C@@H]1C` [Rifapentine] + CC(C)C[C@H](NC(=O)[C@H](CCc1ccccc1)NC(=O)CN1CCOCC1)C(=O)N[C@@H](Cc1ccccc1)C(=O)N[C@@H](CC(C)C)C(=O)[C@@]1(C)CO1 [Carfilzomib] here?
Answer: 21.9

Question: `CO[C@H]1C[C@@H]2CC[C@@H](C)[C@@](O)(O2)C(=O)C(=O)N2CCCC[C@H]2C(=O)O[C@H]([C@H](C)C[C@@H]2CC[C@@H](O)[C@H](OC)C2)CC(=O)[C@H](C)/C=C(\C)[C@@H](O)[C@@H](OC)C(=O)[C@H](C)C[C@H](C)/C=C/C=C/C=C/1C` [Rapamycin (Sirolimus)] + CC(C)C[C@H](NC(=O)[C@H](CCc1ccccc1)NC(=O)CN1CCOCC1)C(=O)N[C@@H](Cc1ccccc1)C(=O)N[C@@H](CC(C)C)C(=O)[C@@]1(C)CO1 [Carfilzomib] was tested. Which “cell viability of combination” value did it give?
Answer: 25.8

Question: For `Cl.O.O=C1Cc2cc(CCN3CCN(c4nsc5ccccc45)CC3)c(Cl)cc2N1` [Ziprasidone hydrochloride monohydrate] + CC(C)C[C@H](NC(=O)[C@H](CCc1ccccc1)NC(=O)CN1CCOCC1)C(=O)N[C@@H](Cc1ccccc1)C(=O)N[C@@H](CC(C)C)C(=O)[C@@]1(C)CO1 [Carfilzomib], which “cell viability of combination” value is on record?
Answer: 22.5

Question: `CCOC(=O)C1=C(COCCN)NC(C)=C(C(=O)OC)C1c1ccccc1Cl` (stereo not given) [Amlodipine] + CC(C)C[C@H](NC(=O)[C@H](CCc1ccccc1)NC(=O)CN1CCOCC1)C(=O)N[C@@H](Cc1ccccc1)C(=O)N[C@@H](CC(C)C)C(=O)[C@@]1(C)CO1 [Carfilzomib] was tested. Which “cell viability of combination” value did it give?
Answer: 15.8

Question: With `Cl.Nc1ccn(C2OC(CO)C(O)C2O)c(=O)n1` (stereo not given) [Cytarabine hydrochloride] + CC(C)C[C@H](NC(=O)[C@H](CCc1ccccc1)NC(=O)CN1CCOCC1)C(=O)N[C@@H](Cc1ccccc1)C(=O)N[C@@H](CC(C)C)C(=O)[C@@]1(C)CO1 [Carfilzomib] as the compound, how does the “cell viability of combination” value read?
Answer: 18.8

Question: `[O-]n1ccccc1=S.[O-]n1ccccc1=S.[Zn+2]` [Zinc Pyrithione] + CC(C)C[C@H](NC(=O)[C@H](CCc1ccccc1)NC(=O)CN1CCOCC1)C(=O)N[C@@H](Cc1ccccc1)C(=O)N[C@@H](CC(C)C)C(=O)[C@@]1(C)CO1 [Carfilzomib] was tested. Which “cell viability of combination” value did it give?
Answer: 13.4

Question: `CNC(=O)c1cc(Oc2ccc(NC(=O)Nc3ccc(Cl)c(C(F)(F)F)c3)c(F)c2)ccn1` [Regorafenib] + CC(C)C[C@H](NC(=O)[C@H](CCc1ccccc1)NC(=O)CN1CCOCC1)C(=O)N[C@@H](Cc1ccccc1)C(=O)N[C@@H](CC(C)C)C(=O)[C@@]1(C)CO1 [Carfilzomib] was tested. Which “cell viability of combination” value did it give?
Answer: 22.4

Question: For `CC1(C)CCC(c2ccc(Cl)cc2)=C(CN2CCN(c3ccc(C(=O)NS(=O)(=O)c4ccc(NC(CCN5CCOCC5)CSc5ccccc5)c(S(=O)(=O)C(F)(F)F)c4)cc3)CC2)C1` (stereo not given) [ABT-263 (Navitoclax)] + CC(C)C[C@H](NC(=O)[C@H](CCc1ccccc1)NC(=O)CN1CCOCC1)C(=O)N[C@@H](Cc1ccccc1)C(=O)N[C@@H](CC(C)C)C(=O)[C@@]1(C)CO1 [Carfilzomib], which “cell viability of combination” value is on record?
Answer: 13.3

Question: Which “cell viability of combination” value does the source give for `CN(C)c1ccc(O)c2c1CC1CC3C(N(C)C)C(=O)C(C(N)=O)=C(O)C3(O)C(=O)C1=C2O.Cl` (stereo not given) [Minocycline HCl] + CC(C)C[C@H](NC(=O)[C@H](CCc1ccccc1)NC(=O)CN1CCOCC1)C(=O)N[C@@H](Cc1ccccc1)C(=O)N[C@@H](CC(C)C)C(=O)[C@@]1(C)CO1 [Carfilzomib] here?
Answer: 26.4
